Assay outcomes from PubChem BioAssay.
HSD17B inh: blocks hydroxysteroid 17-beta dehydrogenase activity; recombinant HSD17B10, NADH fluorescence kinetic; Potency, µM (highest dose often 57.1 µM), for inactives: at the top dose activity change, negative = inhibition, most hits filed as inhibitors; 75,000 compounds, 7.6% hits;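 note: the protocol describes HADH2 (HSD17B10) and not the HSD17B4 of the title; potency is the fitted concentration of half-maximal effect; % is set by controls: 0 for no effect and ±100 for the full control effect; nearly all actives have a fitted effect of over 70% in size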
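His-tagged E. coli-expressed HADH2 at 20 nM in 100 mM Tris-HCl pH 9.0 with 0.01 % Tween-20, preincubated 15 min with compound at room temperature. Reaction with 1 mM NAD+ and 90 uM beta-hydroxybutyryl coenzyme A; NADH fluorescence (360/450 nm) read kinetically over 4 min, last minus first point.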
CRE Fsk mod: alters forskolin-stimulated CRE reporter signaling in CHO cells; CHO CRE-bla reporter (cAMP response element driving beta-lactamase), forskolin EC10, beta-lactamase ratio; Potency, µM (titrated, usually from 38.2 µM), without a hit: at the highest dose activity change, negative = inhibition, hits mostly activators; AID 662; 71,000 compounds, 2.5% hits; active = well fitted activation curve with a large enough effect in the signal ratio, with a control signal flat, not every such curve was filed as active; inconclusive = small, poorly fitted or top-dose-only effect, or effect the other way, or a change in a side signal; the % refers to the signal ratio; note: potency is the fitted concentration of half-maximal effect; % of control where 0% means no effect
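Modulation of forskolin signalling: compounds in titration series added with EC10 NKH 477 to CHO cells carrying a CRE-driven beta-lactamase reporter, 3 h, 37C. CCF4 FRET ratio (460/530 nm, ex 405 nm) gives %activity and AC50.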
A350 fluor: compound fluoresces in the Alexa 350 spectral region; Compound autofluorescence, 340/450 nm, Alexa 350 dye-equivalents; active compounds read high; max dye-equivalent concentration, M; 59,000 compounds, 11% hits; AID 590; in the data active = max dye-equivalent concentration above about 10 nM; inconclusive = mostly about 1.1 nM to 9.6 nM
HADH2 inh: inhibitors of human HADH2 dehydrogenase | recombinant HADH2, NADH fluorescence, beta-hydroxybutyryl-CoA | Potency, µM (series often up to 57.1 µM), inactives show at the highest dose activity change, negative = inhibition, hits mostly inhibitors | 73,000 compounds, 3.4% hits | AID 886; note: potency is the fitted concentration of half-maximal effect; % is set by controls: 0 for no effect and ±100 for the full control effect; nearly all actives have a fitted effect of over 60% in size
Target sequence (Q99714 whole entry, looked up, one chain of several): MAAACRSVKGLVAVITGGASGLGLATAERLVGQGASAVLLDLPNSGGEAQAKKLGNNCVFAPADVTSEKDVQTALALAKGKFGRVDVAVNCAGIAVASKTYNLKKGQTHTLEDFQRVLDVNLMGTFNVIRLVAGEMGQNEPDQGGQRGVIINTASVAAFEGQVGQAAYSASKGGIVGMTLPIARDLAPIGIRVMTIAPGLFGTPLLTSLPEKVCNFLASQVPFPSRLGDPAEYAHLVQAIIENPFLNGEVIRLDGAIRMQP
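Buffer 100 mM Tris-HCl pH 9.0/0.01% Tween-20; HADH2 20 nM; NAD+ 1 mM; beta-hydroxybutyryl-CoA 90 uM (all final). 15 min cpd preincubation, RT.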
4-MU autofl: compounds fluorescent in 4-MU spectral region | 59,000 compounds, 11% hits | AID 589 | max dye-equivalent concentration, M | compound autofluorescence, 340/450 nm, 4-MU equivalents; active compounds read high; in the data active = max dye-equivalent concentration above about 10 nM; inconclusive = mostly about 1.1 nM to 9.6 nM
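Compounds in 100 mM Tris, pH 8.0, incubated 15 min at room temperature, then fluorescence read at 340 nm excitation/450 nm emission. Signal converted to 4-MU dye-equivalent concentration using an on-plate six-point 4-MU standard curve.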
AID923: qHTS Assay for Allosteric/Competitive Inhibitors of Caspase-1: Spectroscopic Profiling in AFC Spectral Region | 75,000 compounds, 1.1% hits | AID 923, 2007 | Potency, µM (top dose mostly 57.5 µM), inactives show at the highest dose fluorescence increase, actives largely listed as activators | compound fluorescence, AFC spectral region (405/520 nm); note: potency is the fitted concentration of half-maximal effect; 0% is about no effect
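Baseline compound fluorescence (AFC region, 405 nm ex/520 nm em) taken from the intercept of kinetic reads with 50 nM caspase-1 and 5 uM Ac-WEHD-AFC; normalized to an on-plate AFC standard curve; compounds titrated up to 57 uM.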
Starred values were filed as active, the others as inactive; i = inactive; ? = inconclusive; . = no result shown; ! = not active in a repeat; [ ] = another dose, or the depositor's remark. This is a sample that favours compounds with a hit; in the whole collection about 14% have one here. Unless noted, calls come from the whole dose curve; as a rule, active = well fitted curve in the direction sought with a large enough effect; inconclusive = small, poorly fitted or top-dose-only effect, or another doubt; inactive = no such curve, though single readings can be large; an effect the other way counts as inactive or inconclusive.

SMILES	HSD17B inh	CRE Fsk mod	A350 fluor	HADH2 inh	4-MU autofl	AID923
Cc1nc2cc(NC(=O)N3CCN(c4ccccn4)CC3)ccc2o1	32µM*	-1%	i	7%	i	-3%
Cc1nc(SCn2nnc3ccccc3c2=O)nc(C)c1C	-3%	13µM*	i	16%	i	0%
NC(=O)c1c(NC(=O)CSc2nnc(-c3ccco3)n2-c2ccccc2)sc2c1CCC2	25µM*	?	i	-30%	i	0%
O=C(c1ccco1)N1CCN(c2nc3ccccc3n3nnnc23)CC1	20µM*	?	?	-8%	?	5%
O=C(COC(=O)C1COc2ccccc2O1)NC(=O)NC1CCCC1 (stereo unspecified)	5%	-5%	i	-6%	i	0%
CCCC=O	2%	5%	.	0%	.	-3%
c1ccc(Nc2nc(-c3ccoc3)nc3ccccc23)cc1	?	?	i	-27%	i	2%
CN1CCCC[C@@H]1CCN1c2ccccc2Sc2ccc(S(C)=O)cc21 (stereo partly specified)	-16%[11.4 µM]	?	?	4µM*!	?	-5%[11.5 µM]
CC(=O)N1CCN(C(=O)CCc2nc3sc4c(c3c(=O)[nH]2)CCCC4)CC1	?	2%	2.2e-08M*	10%	1.6e-08M*	-1%
C[C@H](NCCN(C)C)[C@@H]1CCC2C3CCc4cc(O)ccc4[C@H]3CCC21C (stereo partly specified)	12%[11.4 µM]	-7%[7.6 µM]	i	18%[11.4 µM]	i	1%[11.5 µM]
CC(=O)OC[C@H]1O[C@@H](ON=C(C)C)[C@H](OC(C)=O)[C@@H](OC(C)=O)[C@H]1OC(C)=O	-5%[11.4 µM]	.	.	?	.	-4%[11.5 µM]
CN(C)C(=O)c1ccc(-c2cc(N(C)Cc3ccco3)ncn2)cc1	?	3%	?	-6%	i	3%
COc1ccc(CCNC(=O)c2nn(C)cc2Cl)cc1	0%	-9%	1.7e-08M*	-1%	?	0%
Cc1ccc(S(=O)(=O)Cc2cn3cccnc3n2)cc1	25µM*	2%	9.3e-08M*	20µM*	2.2e-07M*	-1%
CC(C)[C@@H](CC(=O)N[C@@H]1CCCC[C@H]1C(=O)N[C@H](CC(=O)N[C@@H](CCC(=O)O)CC(=O)O)Cc1ccccc1)NC(=O)C[C@H](CO)NC(=O)[C@@H]1CCCC[C@H]1N	.	?	.	-7%	.	.
C[C@H](CO)NC(=O)[C@H]1C[C@@H]1[C@H](NP(=O)(c1ccccc1)c1ccccc1)c1ccccc1	3%	-13%	.	7%	.	-1%
CCOC(=O)c1sc(NC(=O)CSc2nnc(Cc3ccccc3)o2)c(C#N)c1C	16µM*	2%	i	0.16µM*	i	2%
O=[N+]([O-])c1ccc(CSCc2ccc(Cl)cc2)cc1	5%[11.4 µM]	9%[7.6 µM]	i	0%[11.4 µM]	i	-1%[11.5 µM]
O=C(c1ccncc1)N1CCC2(CCCN(Cc3nccs3)C2)CC1	0%	0%	i	8%	i	7%
Cn1c(=O)c2c(-c3ccccc3)n(Cc3ccccn3)cc2n(C)c1=O	-3%	-3%	4.9e-08M*	13%	4e-08M*	2%
COc1cccc2sc(Nc3nnc(-c4ccccc4Cl)o3)nc12	?	5µM*	.	16%	.	6%
CN1CCc2cc(Cl)c(O)cc2[C@H](c2ccccc2)C1	3%	-11%	i	?	i	0%
Cn1cccc1C(=O)N1CCC2(CCN(C(=O)Nc3cccc(F)c3)CC2)CC1	-5%	-7%	i	4%	i	1%
COc1cc2c(cc1OC)C(=O)OC2	2%	.	.	.	.	-2%
CSc1nnc2n(-c3ccccc3)c(=O)c3c4c(sc3n12)CCC4	-5%	2.5µM*	i	-2%	i	0%
Cc1ccc2[nH]c(=O)c(C(c3nnnn3CC3CCCO3)N3CCc4ccccc4C3)cc2c1 (stereo unspecified)	6%	-6%	1.1e-08M*	-1%	1e-08M*	3%
O=C(O)C(Cc1ccccc1)Cc1ccccc1	7%[11.4 µM]	?	i	6%[11.4 µM]	i	-1%[11.5 µM]
COc1ccc(C2CC(=O)C(C=NCCCN3CCOCC3)=C(O)C2)cc1 (stereo unspecified)	-2%	5%	.	-2%	.	2%
